Holding throughout (test): DAPPL (digital affinity profiling via proximity ligation, sequencing); 10 mM Tris-HCl pH 7.5, 50 mM NaCl, 1 mM DTT, 4% glycerol, room temperature, 30 min; GST-TFs on glutathione beads, 16-mer random dsDNA library, 0.1% formaldehyde crosslink after washing; high values mean tight binding
Common to all, as to details: protein: recombinant; tags: N-terminal GST; dsDNA, one strand shown

One test has as its target T1, ELK1 (Homo sapiens, UniProt P19419 1-428).
T1 sequence: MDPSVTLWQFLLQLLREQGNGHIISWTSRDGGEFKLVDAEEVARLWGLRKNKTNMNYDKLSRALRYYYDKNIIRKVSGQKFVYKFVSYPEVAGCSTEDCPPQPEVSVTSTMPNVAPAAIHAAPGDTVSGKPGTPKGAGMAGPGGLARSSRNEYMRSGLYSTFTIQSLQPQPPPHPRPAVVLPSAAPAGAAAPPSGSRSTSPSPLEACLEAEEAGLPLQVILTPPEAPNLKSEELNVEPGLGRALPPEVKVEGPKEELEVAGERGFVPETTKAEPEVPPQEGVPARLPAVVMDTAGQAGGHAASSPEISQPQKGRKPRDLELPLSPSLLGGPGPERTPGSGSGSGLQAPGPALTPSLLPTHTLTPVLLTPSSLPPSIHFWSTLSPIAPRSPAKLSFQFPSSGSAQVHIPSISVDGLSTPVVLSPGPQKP
The gist of the method: (§1)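 Beads coated with glutathione captured GST-fused human transcription factors that had been expressed in yeast, and the factors were then given DNA barcodes and pooled with a tag-only sample. The pools were incubated with 200 nmole of a random double-stranded 16-mer DNA library in Tris/NaCl/DTT/glycerol buffer for 30 min at room temperature, washed, crosslinked with 0.1% formaldehyde and proximity-ligated with BsaI/T4 ligase at 37 °C for 1 h. PCR amplification and Illumina NextSeq500 sequencing came last. Binding signal is each hexamer's read frequency for a factor divided by its frequency for the tag-only sample.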

A further test addresses T2, GABPA (Homo sapiens, UniProt Q06546 1-454).
T2 sequence: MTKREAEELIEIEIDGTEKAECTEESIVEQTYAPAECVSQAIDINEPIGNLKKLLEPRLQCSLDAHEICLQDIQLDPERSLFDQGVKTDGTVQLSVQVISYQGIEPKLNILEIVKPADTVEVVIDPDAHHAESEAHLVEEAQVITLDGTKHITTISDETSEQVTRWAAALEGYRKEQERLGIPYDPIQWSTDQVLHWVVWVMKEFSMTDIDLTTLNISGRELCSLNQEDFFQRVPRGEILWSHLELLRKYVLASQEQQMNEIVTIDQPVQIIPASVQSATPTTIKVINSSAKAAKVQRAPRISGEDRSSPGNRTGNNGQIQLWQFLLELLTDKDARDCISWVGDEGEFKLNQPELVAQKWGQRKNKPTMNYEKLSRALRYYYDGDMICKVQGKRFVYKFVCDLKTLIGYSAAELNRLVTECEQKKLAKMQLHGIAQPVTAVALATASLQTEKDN
The gist of the method: as §1

The target of another test is T3, ERG (Homo sapiens, UniProt P11308 1-479).
T3 sequence: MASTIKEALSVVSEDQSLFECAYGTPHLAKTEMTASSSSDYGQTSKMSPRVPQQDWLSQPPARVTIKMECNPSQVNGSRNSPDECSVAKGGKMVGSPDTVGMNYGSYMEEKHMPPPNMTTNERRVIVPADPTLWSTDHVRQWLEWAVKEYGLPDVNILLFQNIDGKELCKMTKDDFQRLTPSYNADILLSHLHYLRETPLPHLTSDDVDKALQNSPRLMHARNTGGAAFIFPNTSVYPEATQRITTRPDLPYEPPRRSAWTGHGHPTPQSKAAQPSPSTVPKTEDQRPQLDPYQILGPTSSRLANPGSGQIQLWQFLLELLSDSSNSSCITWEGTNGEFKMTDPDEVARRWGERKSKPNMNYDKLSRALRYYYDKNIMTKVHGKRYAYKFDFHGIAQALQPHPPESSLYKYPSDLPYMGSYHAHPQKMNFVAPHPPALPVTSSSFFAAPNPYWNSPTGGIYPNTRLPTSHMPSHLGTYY
The gist of the method:
as §1

For the next test, the target named is ELF1 (Homo sapiens, UniProt P32519 1-619). The gist of the method:
as §1

A further test deals with T4, EHF (Homo sapiens, UniProt Q9NZC4 1-300).
T4 sequence: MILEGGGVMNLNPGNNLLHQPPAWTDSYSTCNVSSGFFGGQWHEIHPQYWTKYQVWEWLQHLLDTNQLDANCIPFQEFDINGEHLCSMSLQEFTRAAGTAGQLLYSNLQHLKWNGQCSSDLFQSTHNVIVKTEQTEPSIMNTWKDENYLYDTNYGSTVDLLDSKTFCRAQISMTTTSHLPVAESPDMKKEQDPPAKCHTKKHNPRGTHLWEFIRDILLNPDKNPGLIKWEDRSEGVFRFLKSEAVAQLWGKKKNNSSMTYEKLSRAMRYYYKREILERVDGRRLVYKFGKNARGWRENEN
The gist of the method:
as §1

Another test concerns the target SPI1 (Homo sapiens, UniProt P17947 1-270). The gist of the method:
as §1

The target in a further test is SPIB (Homo sapiens, UniProt Q01892 1-262). The method in brief:
as §1

The next test has as its target T5, FEV (Homo sapiens, UniProt Q99581 1-238).
T5 sequence: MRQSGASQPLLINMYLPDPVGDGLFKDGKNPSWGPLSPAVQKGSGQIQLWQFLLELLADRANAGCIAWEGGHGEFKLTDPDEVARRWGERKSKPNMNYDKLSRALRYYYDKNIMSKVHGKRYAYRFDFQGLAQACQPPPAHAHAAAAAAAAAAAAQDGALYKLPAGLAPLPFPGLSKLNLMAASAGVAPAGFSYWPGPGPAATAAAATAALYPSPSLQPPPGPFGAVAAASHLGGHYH
The method in brief: as §1

Another test deals with ETV5 (Homo sapiens, UniProt P41161 1-510). The method in brief: as §1
Another test has as its target ELF4 (Homo sapiens, UniProt Q99607 1-663). The gist of the method:
as §1

The next test addresses T6, ELK4 (Homo sapiens, UniProt P28324-2 1-405).
T6 sequence: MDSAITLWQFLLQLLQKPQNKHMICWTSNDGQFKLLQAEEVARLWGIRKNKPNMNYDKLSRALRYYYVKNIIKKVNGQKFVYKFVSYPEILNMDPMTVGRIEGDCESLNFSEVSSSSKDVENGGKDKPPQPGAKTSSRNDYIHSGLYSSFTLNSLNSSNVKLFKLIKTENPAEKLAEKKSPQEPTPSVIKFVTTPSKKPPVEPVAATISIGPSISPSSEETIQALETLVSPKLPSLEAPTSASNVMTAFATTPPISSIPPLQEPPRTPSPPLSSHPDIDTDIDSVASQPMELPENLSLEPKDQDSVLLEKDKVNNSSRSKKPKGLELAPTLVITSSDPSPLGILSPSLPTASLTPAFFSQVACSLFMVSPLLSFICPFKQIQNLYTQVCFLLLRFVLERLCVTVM
The gist of the method:
as §1

The target in the next test is T7, ETV2 (Homo sapiens, UniProt O00321 1-342).
T7 sequence: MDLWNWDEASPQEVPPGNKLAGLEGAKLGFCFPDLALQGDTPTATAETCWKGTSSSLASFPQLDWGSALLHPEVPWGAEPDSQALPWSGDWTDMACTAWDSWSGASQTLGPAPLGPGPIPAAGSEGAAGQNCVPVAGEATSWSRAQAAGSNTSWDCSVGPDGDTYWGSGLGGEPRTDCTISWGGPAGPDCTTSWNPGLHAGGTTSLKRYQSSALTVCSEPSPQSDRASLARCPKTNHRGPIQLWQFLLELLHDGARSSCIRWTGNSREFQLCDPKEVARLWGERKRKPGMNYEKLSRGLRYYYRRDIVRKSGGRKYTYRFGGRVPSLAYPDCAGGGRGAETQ
The gist of the method: as §1

In another test the target is ETV1 (Homo sapiens, UniProt P50549 1-477). The method in brief:
as §1

The next test has as its target T8, ERF (Homo sapiens, UniProt P50548 1-548).
T8 sequence: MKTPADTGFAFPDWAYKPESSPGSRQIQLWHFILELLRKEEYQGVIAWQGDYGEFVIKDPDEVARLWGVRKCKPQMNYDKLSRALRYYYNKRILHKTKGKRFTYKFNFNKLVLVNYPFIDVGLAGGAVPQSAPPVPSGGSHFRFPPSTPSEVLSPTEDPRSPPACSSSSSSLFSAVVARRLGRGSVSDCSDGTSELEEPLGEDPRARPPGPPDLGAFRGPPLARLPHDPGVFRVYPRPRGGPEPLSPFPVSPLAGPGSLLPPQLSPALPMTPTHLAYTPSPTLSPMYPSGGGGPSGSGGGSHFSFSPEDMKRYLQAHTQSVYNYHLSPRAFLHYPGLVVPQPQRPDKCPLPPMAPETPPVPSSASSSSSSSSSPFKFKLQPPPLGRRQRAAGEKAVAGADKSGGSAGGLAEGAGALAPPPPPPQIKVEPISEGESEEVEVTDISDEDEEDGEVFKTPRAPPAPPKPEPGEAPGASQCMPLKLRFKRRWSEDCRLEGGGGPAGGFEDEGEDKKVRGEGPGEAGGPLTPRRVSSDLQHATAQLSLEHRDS
The gist of the method: as §1

The target in the next test is T9, ETV3L (Homo sapiens, UniProt Q6ZN32 1-361).
T9 sequence: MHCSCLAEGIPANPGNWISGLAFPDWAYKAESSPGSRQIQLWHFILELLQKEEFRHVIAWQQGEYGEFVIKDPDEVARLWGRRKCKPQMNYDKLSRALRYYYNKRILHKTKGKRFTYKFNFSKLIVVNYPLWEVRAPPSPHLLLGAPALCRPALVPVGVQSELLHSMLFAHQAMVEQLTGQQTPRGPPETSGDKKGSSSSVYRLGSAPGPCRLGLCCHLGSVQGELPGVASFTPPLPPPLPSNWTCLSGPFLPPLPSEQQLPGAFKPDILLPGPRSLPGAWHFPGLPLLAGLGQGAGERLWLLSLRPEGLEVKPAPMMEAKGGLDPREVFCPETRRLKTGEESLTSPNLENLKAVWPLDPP
The method in brief: as §1

For the next test, the target named is T10, ETS2 (Homo sapiens, UniProt P15036 1-469).
T10 sequence: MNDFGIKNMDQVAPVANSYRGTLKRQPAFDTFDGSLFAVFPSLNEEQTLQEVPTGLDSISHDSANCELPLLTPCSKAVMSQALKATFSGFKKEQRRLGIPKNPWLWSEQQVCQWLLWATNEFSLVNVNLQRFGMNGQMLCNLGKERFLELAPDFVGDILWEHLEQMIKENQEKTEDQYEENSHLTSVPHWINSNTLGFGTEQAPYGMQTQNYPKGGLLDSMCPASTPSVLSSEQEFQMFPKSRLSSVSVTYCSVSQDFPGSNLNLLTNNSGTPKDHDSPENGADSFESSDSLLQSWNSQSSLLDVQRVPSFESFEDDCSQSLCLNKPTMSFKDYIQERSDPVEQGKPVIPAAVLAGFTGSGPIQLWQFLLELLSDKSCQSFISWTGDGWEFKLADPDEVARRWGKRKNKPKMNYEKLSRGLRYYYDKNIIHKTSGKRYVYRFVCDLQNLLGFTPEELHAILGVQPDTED
The method in brief:
as §1

In a further test the target is T11, SPDEF (Homo sapiens, UniProt O95238 1-335).
T11 sequence: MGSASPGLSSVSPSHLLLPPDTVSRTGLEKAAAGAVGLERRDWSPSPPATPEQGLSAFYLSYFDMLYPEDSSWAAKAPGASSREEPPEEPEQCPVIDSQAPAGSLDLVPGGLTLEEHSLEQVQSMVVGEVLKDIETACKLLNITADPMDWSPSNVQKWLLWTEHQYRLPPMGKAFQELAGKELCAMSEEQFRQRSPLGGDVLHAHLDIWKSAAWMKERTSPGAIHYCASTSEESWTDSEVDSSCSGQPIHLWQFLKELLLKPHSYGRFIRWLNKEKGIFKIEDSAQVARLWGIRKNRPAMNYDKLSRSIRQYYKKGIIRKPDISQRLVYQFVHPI
The gist of the method:
as §1

Another test deals with T12, ETV7 (Homo sapiens, UniProt Q9Y603 1-341).
T12 sequence: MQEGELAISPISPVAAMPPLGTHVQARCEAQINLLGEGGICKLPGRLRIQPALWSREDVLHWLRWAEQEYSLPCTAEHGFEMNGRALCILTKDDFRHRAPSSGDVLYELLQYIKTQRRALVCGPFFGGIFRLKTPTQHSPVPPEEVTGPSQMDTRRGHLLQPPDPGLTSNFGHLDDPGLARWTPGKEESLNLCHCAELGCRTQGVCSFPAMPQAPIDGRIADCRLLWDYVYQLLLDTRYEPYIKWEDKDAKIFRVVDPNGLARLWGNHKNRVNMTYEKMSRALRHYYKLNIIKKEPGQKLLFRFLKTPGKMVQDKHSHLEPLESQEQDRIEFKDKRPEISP
The gist of the method:
as §1

In the next test the target is T13, ETV3 (Homo sapiens, UniProt P41162-2 1-143).
T13 sequence: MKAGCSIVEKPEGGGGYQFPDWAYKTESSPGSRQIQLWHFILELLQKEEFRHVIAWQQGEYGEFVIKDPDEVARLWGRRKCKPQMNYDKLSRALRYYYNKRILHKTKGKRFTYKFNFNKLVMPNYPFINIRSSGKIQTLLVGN
The gist of the method:
as §1

ETV1, sequence (P50549 whole entry): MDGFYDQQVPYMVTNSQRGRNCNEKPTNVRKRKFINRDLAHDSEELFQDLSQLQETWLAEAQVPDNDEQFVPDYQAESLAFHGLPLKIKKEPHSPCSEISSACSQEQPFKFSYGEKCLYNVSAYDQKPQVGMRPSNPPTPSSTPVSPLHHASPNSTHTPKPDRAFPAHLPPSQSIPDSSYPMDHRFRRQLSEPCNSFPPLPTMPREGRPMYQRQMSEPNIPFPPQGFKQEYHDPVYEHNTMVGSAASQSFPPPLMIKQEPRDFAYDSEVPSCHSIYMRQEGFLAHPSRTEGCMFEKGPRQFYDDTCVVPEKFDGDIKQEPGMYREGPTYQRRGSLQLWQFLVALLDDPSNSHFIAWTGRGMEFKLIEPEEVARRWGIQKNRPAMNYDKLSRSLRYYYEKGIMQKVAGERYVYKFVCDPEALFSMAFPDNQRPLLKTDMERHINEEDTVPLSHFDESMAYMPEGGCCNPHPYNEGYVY
ETV5, sequence (P41161 whole entry): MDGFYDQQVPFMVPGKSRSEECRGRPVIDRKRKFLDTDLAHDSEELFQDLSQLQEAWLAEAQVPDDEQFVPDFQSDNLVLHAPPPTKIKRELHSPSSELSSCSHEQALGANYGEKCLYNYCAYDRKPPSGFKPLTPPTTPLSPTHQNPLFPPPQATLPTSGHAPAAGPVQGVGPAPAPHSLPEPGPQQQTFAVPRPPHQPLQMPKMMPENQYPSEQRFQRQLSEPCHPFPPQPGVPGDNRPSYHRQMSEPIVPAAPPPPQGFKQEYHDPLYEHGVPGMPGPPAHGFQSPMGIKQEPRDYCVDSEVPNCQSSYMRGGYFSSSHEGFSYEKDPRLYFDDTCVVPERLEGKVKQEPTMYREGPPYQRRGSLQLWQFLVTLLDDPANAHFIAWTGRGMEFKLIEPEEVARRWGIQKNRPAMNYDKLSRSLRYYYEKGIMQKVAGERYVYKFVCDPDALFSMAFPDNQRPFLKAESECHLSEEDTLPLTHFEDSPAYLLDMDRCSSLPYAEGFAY
ELF4, sequence (Q99607 whole entry): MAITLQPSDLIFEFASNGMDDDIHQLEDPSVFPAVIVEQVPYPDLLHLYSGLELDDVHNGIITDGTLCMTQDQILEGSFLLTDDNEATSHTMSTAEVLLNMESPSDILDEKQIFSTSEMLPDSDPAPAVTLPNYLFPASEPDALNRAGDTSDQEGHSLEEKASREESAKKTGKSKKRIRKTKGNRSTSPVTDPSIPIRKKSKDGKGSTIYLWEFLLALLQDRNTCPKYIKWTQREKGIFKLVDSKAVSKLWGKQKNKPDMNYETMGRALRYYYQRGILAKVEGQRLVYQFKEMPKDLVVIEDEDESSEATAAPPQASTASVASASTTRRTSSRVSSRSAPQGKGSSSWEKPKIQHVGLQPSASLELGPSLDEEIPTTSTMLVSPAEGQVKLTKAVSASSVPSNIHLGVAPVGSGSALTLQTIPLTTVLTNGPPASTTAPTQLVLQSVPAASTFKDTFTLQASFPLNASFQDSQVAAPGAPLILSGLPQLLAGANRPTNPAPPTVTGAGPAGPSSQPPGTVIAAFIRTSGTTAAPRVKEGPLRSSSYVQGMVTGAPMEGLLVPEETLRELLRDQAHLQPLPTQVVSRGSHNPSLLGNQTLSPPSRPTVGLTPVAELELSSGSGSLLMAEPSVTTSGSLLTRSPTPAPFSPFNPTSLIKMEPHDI
ELF1, sequence (P32519 whole entry): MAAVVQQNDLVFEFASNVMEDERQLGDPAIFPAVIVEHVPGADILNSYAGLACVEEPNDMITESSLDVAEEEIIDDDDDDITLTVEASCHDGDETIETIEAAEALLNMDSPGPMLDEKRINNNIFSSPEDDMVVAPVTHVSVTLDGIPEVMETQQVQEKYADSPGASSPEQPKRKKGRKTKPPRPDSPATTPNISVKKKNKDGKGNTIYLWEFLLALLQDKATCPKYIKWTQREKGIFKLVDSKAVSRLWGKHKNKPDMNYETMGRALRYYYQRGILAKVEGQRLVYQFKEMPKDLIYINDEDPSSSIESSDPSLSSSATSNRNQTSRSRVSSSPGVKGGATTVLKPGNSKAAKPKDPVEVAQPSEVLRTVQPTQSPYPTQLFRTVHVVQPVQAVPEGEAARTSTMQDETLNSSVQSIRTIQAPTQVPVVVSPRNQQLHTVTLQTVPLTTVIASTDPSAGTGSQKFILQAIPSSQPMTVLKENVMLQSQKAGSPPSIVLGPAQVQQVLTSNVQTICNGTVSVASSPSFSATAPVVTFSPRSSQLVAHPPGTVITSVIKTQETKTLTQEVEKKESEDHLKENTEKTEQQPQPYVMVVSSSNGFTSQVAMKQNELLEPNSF
SPIB, sequence (Q01892 whole entry): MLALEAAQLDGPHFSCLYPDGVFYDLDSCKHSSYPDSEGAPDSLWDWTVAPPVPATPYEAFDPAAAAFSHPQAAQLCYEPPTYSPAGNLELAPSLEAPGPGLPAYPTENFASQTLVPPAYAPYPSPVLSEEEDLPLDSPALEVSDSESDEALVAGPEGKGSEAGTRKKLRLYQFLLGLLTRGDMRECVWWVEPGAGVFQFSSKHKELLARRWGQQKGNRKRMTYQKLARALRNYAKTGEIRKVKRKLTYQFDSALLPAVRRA

In the case of CGATGC, the binding signal with ELK1 was 1.1 fold enrichment (6-mer frequency, TF over GST control); in the test with GABPA it was 1.19 fold enrichment (6-mer frequency, TF over GST control); with ERG, 1.08 fold enrichment (6-mer frequency, TF over GST control); in the test with ELF1, 1.02 fold enrichment (6-mer frequency, TF over GST control); with EHF it was 1.09 fold enrichment (6-mer frequency, TF over GST control); in the test with SPI1, 1.12 fold enrichment (6-mer frequency, TF over GST control). Moreover, the binding signal is 1.06 fold enrichment (6-mer frequency, TF over GST control) in the test with SPIB; 1.07 fold enrichment (6-mer frequency, TF over GST control) with FEV; 1.11 fold enrichment (6-mer frequency, TF over GST control) with ETV5; 1.19 fold enrichment (6-mer frequency, TF over GST control) in the test with ELF4; 1.07 fold enrichment (6-mer frequency, TF over GST control) in the test with ELK4; 1.15 fold enrichment (6-mer frequency, TF over GST control) with ETV2. The binding signal with ETV1 is 1.03 fold enrichment (6-mer frequency, TF over GST control); with ERF, 1.07 fold enrichment (6-mer frequency, TF over GST control); with ETV3L, 1.18 fold enrichment (6-mer frequency, TF over GST control); with ETS2, 1.06 fold enrichment (6-mer frequency, TF over GST control); with SPDEF it was 1.07 fold enrichment (6-mer frequency, TF over GST control); in the test with ETV7, 1.04 fold enrichment (6-mer frequency, TF over GST control). For the same sequence, in the test with ETV3, the binding signal is 1.17 fold enrichment (6-mer frequency, TF over GST control).
